# Results reported in article PMC4336329 (PLoS ONE, 2015).
# Screen size: about 310,000 compounds; about 14,000 (4.5%) showed an effect of 50% or more. The effect is printed as a negative number. This is one part of a sample in which strong results are shown more often than they occur.
# Molecular target: human ether-à-go-go-related gene (hERG) potassium channel (human, UniProt Q12809)
# Test: primary screen, population patch clamp on CHO cells stably expressing hERG; higher = less effect of the substance
# 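Note: peak tail current of the secondary pulse compared with the same well before compound.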
# Chain of human ether-à-go-go-related gene (hERG) potassium channel (Q12809 whole entry, looked up): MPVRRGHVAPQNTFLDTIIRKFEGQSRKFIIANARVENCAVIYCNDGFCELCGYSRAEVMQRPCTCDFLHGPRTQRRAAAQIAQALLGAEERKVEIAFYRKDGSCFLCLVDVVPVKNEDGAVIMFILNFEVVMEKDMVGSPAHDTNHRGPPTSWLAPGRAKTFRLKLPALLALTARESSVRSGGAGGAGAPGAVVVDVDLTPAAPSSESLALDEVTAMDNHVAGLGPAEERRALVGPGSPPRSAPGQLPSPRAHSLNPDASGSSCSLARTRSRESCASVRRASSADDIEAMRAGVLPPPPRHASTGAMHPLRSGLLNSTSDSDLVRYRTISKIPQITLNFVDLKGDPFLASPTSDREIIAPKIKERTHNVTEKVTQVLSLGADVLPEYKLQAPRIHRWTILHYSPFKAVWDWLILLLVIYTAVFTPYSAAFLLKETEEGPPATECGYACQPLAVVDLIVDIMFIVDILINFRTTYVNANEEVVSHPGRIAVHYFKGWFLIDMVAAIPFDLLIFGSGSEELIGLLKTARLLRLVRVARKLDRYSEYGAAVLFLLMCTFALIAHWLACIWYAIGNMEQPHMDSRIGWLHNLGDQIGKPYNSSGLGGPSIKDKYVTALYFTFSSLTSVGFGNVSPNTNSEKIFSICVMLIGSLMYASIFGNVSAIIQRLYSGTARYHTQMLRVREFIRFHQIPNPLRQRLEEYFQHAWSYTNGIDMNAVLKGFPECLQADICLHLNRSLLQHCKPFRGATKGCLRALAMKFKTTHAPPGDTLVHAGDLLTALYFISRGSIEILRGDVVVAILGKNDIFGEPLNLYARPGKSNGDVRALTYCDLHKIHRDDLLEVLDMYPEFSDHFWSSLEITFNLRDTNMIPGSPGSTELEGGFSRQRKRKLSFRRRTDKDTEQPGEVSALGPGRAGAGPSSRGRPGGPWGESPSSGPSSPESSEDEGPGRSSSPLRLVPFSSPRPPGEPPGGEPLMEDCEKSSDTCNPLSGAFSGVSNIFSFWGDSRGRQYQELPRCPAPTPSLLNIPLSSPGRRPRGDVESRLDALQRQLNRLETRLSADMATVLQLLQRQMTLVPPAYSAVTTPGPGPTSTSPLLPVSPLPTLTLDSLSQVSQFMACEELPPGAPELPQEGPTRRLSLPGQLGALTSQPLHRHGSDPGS
row,Structure (SMILES),"hERG current change (%, negative = inhibition) at 10uM [%]"
1,C=CCNC(=O)c1cc(-c2ccncc2)nc2c(C)cc(C)cc12,-43.5
2,COc1ccccc1NC(=O)C(C)N1C(=O)c2ccccc2C1=O (centres unmarked),5.76
3,Cc1cc(Cl)ccc1OCC(=O)NCCCn1ccnc1,-29.8
4,Fc1ccc(/C=N/NC(=S)Nc2ccc(Cl)cc2)cc1F,9.62
5,Cn1c(=O)c2c(nc(CN3CCN(Cc4ccccc4)CC3)n2Cc2ccc(Cl)cc2)n(C)c1=O,-68
6,O=C(CC(c1ccccc1)c1cc(Cl)ccc1O)N1CCOCC1 (centres unmarked),-15.1
7,COc1cc2c(cc1OC)C(c1ccc(Br)cc1)NC(=O)C2 (centres unmarked),12.1
8,CCC(C)[C@H](NC(=O)[C@@H]1Cc2ccccc2CN1)C(=O)NCc1ccc(OC)cc1 (some centres unmarked),-32.7
9,Cc1ccc(NC(=O)NCCN2CCCCC2)cc1,-11
10,CN1CCN(C(=O)C2=C[C@H](C3CC3)C[C@H](OCc3ccc(CO)cc3)O2)CC1,-1.42
11,O=C(Nc1ccccc1N1CCN(C(=O)c2ccc(Cl)cc2)CC1)c1cccc([N+](=O)[O-])c1,-75
12,Cn1c(=O)n(C)c2cc(NC(=O)CSc3ccccc3)ccc21,4.01
13,COc1ccc(N2CCN(C(=O)c3ccc(CS(=O)(=O)c4ccccc4C)o3)CC2)cc1,-21.5
14,COc1ccc(-c2csc(N3CCC(c4ccccc4)CC3)n2)cc1,23.2
15,CCCCCCN1CCN(c2ccc(Cl)cc2)CC1,-66.9
16,CC(=O)N/C(=C\c1ccccc1)C(=O)N1CCOCC1,20.1
17,CCCCOC(=O)c1ccc(NC(C)=O)cc1,-11.2
18,CC(=O)N1CCN(c2ccc(NC(=O)c3ccc4ccccc4c3)cc2)CC1,-7.05
19,Cc1cc(C(=O)N2CCN(c3ccc([N+](=O)[O-])cc3)CC2)no1,-70.6
20,CCc1cccc(C)c1NC(=O)COC(=O)Cc1ccsc1,10.4

row,Structure (SMILES),"hERG current change (%, negative = inhibition) at 10uM [%]"
1,CC(C)C[C@@H](CO)N1CCN(C)CCC1=O,-4.26
2,Cc1cccnc1NC(=O)c1cccc(S(=O)(=O)N2CCN(c3ccc(F)cc3)CC2)c1,-35.1
3,CCC(=O)n1nc(-c2ccc(Cl)cc2)nc1N,3.71
4,CC(C)c1ccc(S(=O)(=O)N(C)C2(C)CCS(=O)(=O)C2)cc1 (centres unmarked),-46.9
5,Nc1ccc(NC(=O)c2ccccc2)c2c1C(=O)c1ccccc1C2=O,2.65
6,Cc1cccc(C)c1NC(=O)CN(C)C(=O)c1cccc(NS(=O)(=O)c2ccccc2)c1,-4.78
7,N#Cc1ccc(OCC(O)CS(=O)(=O)c2ccccc2)cc1 (centres unmarked),-21
8,O=c1[nH]c(=S)n(CCC2=CCCCC2)c(O)c1/C=N/N1CCOCC1,-41.8
9,O=C(NCc1ccco1)C1CCN(C(=O)c2ccc(Cl)cc2Cl)CC1,-0.217
10,c1ccc(-c2nnc(-c3ccncc3)nc2-c2ccccc2)cc1,-24.5
11,Cc1ccc(C(=O)NC2CC3CCCC(C2)N3Cc2ccccc2)cc1 (centres unmarked),-40.4
12,C=CCSC1=C(C#N)C2(CCCCC2)C(C#N)C(=O)N1 (centres unmarked),-3.87
13,CCOc1ccccc1OCCN1CCCC1,9.51
14,COc1ccc(CNC(=S)Nc2ccc3nc(N4CCN(C)CC4)cc(C)c3c2)cc1,-51.1
15,CC1CN(CCOc2ccc(F)cc2)CC(C)O1.O=C(O)C(=O)O (centres unmarked),6.81
16,c1ccc(N2CCN(c3nc4ccccc4[nH]3)CC2)nc1,-64.4
17,CC(=O)c1ccccc1NC(=O)COC(=O)C1CCCN1S(=O)(=O)c1ccccc1F (centres unmarked),-0.476
18,CCOC(=O)N1CCC(N2C(=O)c3ccccc3C2Nc2c(C)cccc2C)CC1 (centres unmarked),-75.1
19,COC(=O)c1cccc(C23CC4(C2)[C@H](CN(Cc2cccnc2)[C@@H]4c2ccccc2)C3c2ccccc2)c1 (some centres unmarked),8.51
20,CCn1nc(C)c(CNC(=O)CC2C(=O)NCCN2CC(C)C)c1C (centres unmarked),11.7

row,Structure (SMILES),"hERG current change (%, negative = inhibition) at 10uM [%]"
1,CCOC(=O)N1CCN(Cc2nc3ccc([N+](=O)[O-])cc3c(=O)n2-c2ccc(OC)cc2OC)CC1,-46.1
2,CCN(CC)CCn1c(NCc2ccccn2)nc2ccccc21.Cl,-34.4
3,C=CCN(CC=C)CCOc1ccc(C)cc1[N+](=O)[O-].O=C(O)C(=O)O,-47.3
4,CN(Cc1nc2ccccc2n1C)S(=O)(=O)c1ccc(Cl)cc1,3.21
5,CN1CCN(Cc2ccccc2Sc2ccccc2)CC1.O=C(O)/C=C\C(=O)O,-82
6,Cc1ccc(OS(=O)Nc2cccc3nccnc23)cc1 (centres unmarked),-18.6
7,CC(=O)CCc1ccc(OCC(O)CNCCOc2ccc(C)cc2)cc1 (centres unmarked),-55.9
8,Cc1ccc(C(=O)N2CCc3ccccc32)cc1NC(=O)c1ccco1,-68.1
9,FC(F)(F)c1cccc(N2CCN(c3nnnn3-c3ccccc3)CC2)c1,-25.3
10,Cc1ccc(OCCC(=O)Nc2ccc(S(=O)(=O)Nc3cc(C)nc(C)n3)cc2)cc1,1.18
11,COCCN(C(=O)CCC(=O)Nc1nccs1)C(C(=O)NC(C)(C)C)c1ccc(F)cc1 (centres unmarked),-1.98
12,N#Cc1ccc(COC(=O)c2ccc3c(c2)OCO3)cc1,-27.4
13,CN(C)c1ccc(-c2nnn(CC(=O)Nc3ccccc3N3CCOCC3)n2)cc1,-15.1
14,C=CCOc1ccccc1/C=N/NC(=O)c1ccc(Cl)cc1Cl,-6.98
15,CCn1c(SCc2cc(=O)[nH]c3ccccc23)nnc1C1CC1,8.48
16,O=C(O)C(=O)O.c1ccc(COc2cccc(CN3CCCCC3)c2)cc1,-19.2
17,CCN(CC)c1ccc(NC(=O)c2ccccc2F)cc1,-9.39
18,COc1ccccc1C1(O)CCN(CC(=O)Nc2nc(-c3ccccc3)cs2)CC1,-56.8
19,O=C(NCCNC(=O)c1ccc(-c2ccc(Cl)c(Cl)c2)o1)c1cnccn1,-71.6
